The values below come from PubChem BioAssay AID504652 (National Center for Advancing Translational Sciences (NCATS), 2011).

Values joined by “and” are separate entries in the source; they are usually repeats but may differ in a detail not shown here. Equal values may be shown once. Among all 360,000 compounds or so, about 11,000 (3.1%) were called active. Many of the other results were omitted from the sample, so actives are more common in it than they were. A number with no mark means an inactive call. Rule as the data show it: active = activity change below about -30%; inactive = the rest.
% is scaled to controls: 0 for no effect and ±100 for the full control effect.

Chain of D(1A) dopamine receptor (Homo sapiens) (P21728 whole entry, looked up): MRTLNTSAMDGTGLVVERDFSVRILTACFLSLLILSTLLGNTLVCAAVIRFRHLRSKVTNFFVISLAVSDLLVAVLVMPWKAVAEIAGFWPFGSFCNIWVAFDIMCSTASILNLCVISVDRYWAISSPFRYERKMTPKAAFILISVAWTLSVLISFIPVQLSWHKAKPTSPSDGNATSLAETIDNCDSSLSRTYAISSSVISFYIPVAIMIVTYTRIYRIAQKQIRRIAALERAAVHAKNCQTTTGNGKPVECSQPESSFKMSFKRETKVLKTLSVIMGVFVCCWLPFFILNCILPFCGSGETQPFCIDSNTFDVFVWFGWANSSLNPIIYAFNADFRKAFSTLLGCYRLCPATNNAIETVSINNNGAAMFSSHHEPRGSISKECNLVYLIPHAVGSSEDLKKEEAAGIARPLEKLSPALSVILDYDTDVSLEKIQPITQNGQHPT

In this experiment the target is D(1A) dopamine receptor (Homo sapiens) (UniProt P21728). The experiment in a line: Antagonist of Human D 1 Dopamine Receptor: qHTS. As to conditions: HEK293 TREx D1 cells, calcium flux, dopamine EC80; at 10 µM; stronger effect = lower value. In short, it runs like this:
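Kinetic fluorescence of a calcium dye serves as the read-out. D1-expressing Hek293 Trex cells, induced overnight at 30 C, are exposed to compound for 180 s before an EC80 dopamine addition, then read 180 s further.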
For `Cc1nnc(SC(C)C(=O)Nc2ccc(S(=O)(=O)NC3CCCCC3)cc2)s1` (stereo unspecified), the activity change, negative = inhibition was -34.5% (active).
With `CCn1c(Cc2ccccc2)nnc1SCC(=O)Nc1ccccc1` the figure was -30.1% (active); with `N#CCC(=O)N/N=C/c1cn(Cc2ccc3ccccc3c2)c2ccccc12`, 16.1%.
As for `CC1(C)NC(=O)N(CCOc2cccc(Oc3ccccc3)c2)C1=O`, the figure is 1.02%.
On to `CCOC(=O)N1CCc2c(sc3c2C(=O)NC(c2ccccc2F)N3)C1` (stereo unspecified), for which the activity change, negative = inhibition was 4.82%.
As for `Cc1oc2cc([N+](=O)[O-])c(O)c([N+](=O)[O-])c2c1C(=O)c1ccc(Br)cc1`, the figure is -36.4% (active).
For `COc1ccc(-c2nc3ccc(C(=O)NCc4ccc(C)cc4)cc3nc2-c2ccc(OC)cc2)cc1`, the activity change, negative = inhibition was -1.2%.
`O=C(Nc1ccc2nc(SCC(=O)N3CCCc4ccccc43)sc2c1)c1ccc(Cl)cc1`: the activity change, negative = inhibition is -13.6%.
Regarding `COc1ccccc1CNC(=O)C1CCN(S(=O)(=O)c2ccc3c(c2)CC(C)N3C(=O)C2CC2)CC1` (stereo unspecified), the activity change, negative = inhibition was -4.76%.
As for `OCCn1c(-c2ccccc2)csc1=Nc1ccccc1`, the figure is -45.5% (active); as for `COc1ccc(S(=O)(=O)N2CCN(c3ccc(F)cc3)CC2)cc1-c1noc(C)n1`, -9.63%; as for `O=C(Nc1ccc(O)c(-c2nc3ccccc3o2)c1)c1ccc(-c2cccc(Cl)c2)o1`, 8.95%.
`COc1cc(C(=O)NNC(=O)c2ccc(S(=O)(=O)N3CCCCC3)cc2)cc(OC)c1OC`: the activity change, negative = inhibition is -4.12%.
With `O=S(=O)(c1ccc(C2CCCCC2)cc1)N1CCN(c2ccc(Cl)c(Cl)c2)CC1`, the activity change, negative = inhibition was 14.7%.
As for `COc1ccc(OCC(=O)Nc2nnc(-c3ccco3)s2)cc1`, the figure is -88.7% (active).
`COc1ccc(-c2cc(-c3ccc(F)cc3)nc3c2COc2ccccc2-3)cc1`: the activity change, negative = inhibition was 10.1%.
With `CC(C)NC(=O)C1CCC(Cn2c(=O)c3sccc3n(Cc3ccc(F)cc3)c2=O)CC1` (stereo unspecified) the figure was 0.886%; with `COc1ccc(Br)cc1CNC(=O)c1cc(=O)[nH]c2ccc(S(=O)(=O)N3CCCC3)cc12`, 2.78%.
Consider `COc1cc(C2c3c(oc4ccccc4c3=O)C(=O)N2c2nc(C)c(C)s2)ccc1O` (stereo unspecified), for which the activity change, negative = inhibition is 6.01%.
As for `CO/N=C/c1ccc(N2CCN(C(=O)c3cccc(Cl)c3)CC2)c([N+](=O)[O-])c1`, the figure is -27.5%; as for `CC1CN(C(=O)N2CCC(C(=O)NCc3cccs3)CC2)c2ccccc2O1` (stereo unspecified), -3.92%; as for `COc1ccc(-c2onc(C)c2C)cc1S(=O)(=O)NCCc1ccccc1`, -3.85%.
On to `COc1cc(NC(=O)Nc2ccc(C)cc2)cc([N+](=O)[O-])c1`, for which the activity change, negative = inhibition was -3.95%.
As for `COc1ccc(NC(=O)CSc2nccn2Cc2ccc3c(c2)OCO3)cc1`, the figure is 6.87%; as for `Cn1nnnc1Sc1ncnc2scc(-c3ccccc3[N+](=O)[O-])c12`, -0.145%.
Take `COc1cccc(C(O)Cc2nc3ccccc3n2C)c1OC` (stereo unspecified): the activity change, negative = inhibition was 5.85%.
Consider `COc1ccccc1N1CCN(Cc2cc(OC)c3c(c2)OCO3)CC1`, for which the activity change, negative = inhibition is -0.813%.
With `CCc1ccc(NC(=O)CSc2nc3c([nH]c4ccccc43)c(=O)n2-c2cccc(OC)c2)cc1` the figure was -24.8%.
With `O=C(Nc1ccc2ccccc2c1)Nc1ccc2snnc2c1` the figure was -44.8% (active); with `COc1ccccc1C(=O)Nc1ccc(C)c(S(=O)(=O)N2CCCCC2)c1`, -2.3%; with `CCOc1ccccc1CNC(=O)Nc1cn(CC(C)C)c(=O)c2ccccc12`, -9.18%.
Take `COc1ccc(N2CCN(CCCNC(=O)C3CCN(S(=O)(=O)N4CCOCC4)CC3)CC2)cc1`: the activity change, negative = inhibition is 5.25%.
With `COc1ccc(-c2noc(CSc3nc(C)cc(=O)[nH]3)n2)cc1OC` the figure was 12.5%.
In the case of `Cc1cc(F)ccc1NC1(c2ccccc2)C(=O)c2ccccc2C1=O`, the activity change, negative = inhibition was -5.68%.
With `Cc1ccc(NC(=O)CNCc2ccccn2)cc1S(=O)(=O)N(C)C` the figure was -15%.
Consider `O=C(O)C1CCCN1S(=O)(=O)c1ccc(Br)cc1` (stereo unspecified), for which the activity change, negative = inhibition is -19.4%.
As for `Cc1nc(NC2=NC(C(=O)Nc3ccc(Cl)cc3)CC(=O)N2)nc2ccccc12` (stereo unspecified), the figure is -50.2% (active); as for `COc1cc(OC)cc(-c2nc3nc(C)c(CCC(=O)Nc4ccc(C)cc4)c(C)n3n2)c1`, -10.7%; as for `CCOC(=O)c1c(NC(=O)c2cc(CC)on2)sc(C(C)=O)c1C`, -23.3%.
As to `O=C(CSc1nnc(Nc2ccccc2F)s1)NC1CCCC1`, the activity change, negative = inhibition is -3.18%.
As for `O=C(NCCCN1CCN(c2cccc(Cl)c2)CC1)c1nnc(Cc2ccc(F)cc2Cl)o1`, the figure is -33.5% (active).
As for `COc1ccc(NC(=O)c2ccc3nc(C(C)C)oc3c2)cc1OC`, the figure is 13.3%.
For `Cc1ccc(Nc2ccc(C(N)=O)cc2[N+](=O)[O-])cc1`, the activity change, negative = inhibition is -47.2% (active).
For the molecule `COc1cc(NS(=O)(=O)c2ccc(NC(=O)CN3C(=O)c4ccccc4C3=O)cc2)ncn1`, the activity change, negative = inhibition is 11.7%.
Consider `Cn1c(=N)n(CC(O)c2cccs2)c2ccccc21` (stereo unspecified), for which the activity change, negative = inhibition is -34.7% (active).
For `CCc1ccc(Oc2coc3cc(OC(=O)c4cc5ccccc5oc4=O)ccc3c2=O)cc1`, the activity change, negative = inhibition is -33.2% (active).
Regarding `CCC1(C)CC(=O)c2c(ccc3oc(C(=O)Nc4ccc(C(C)=O)cc4)c(C)c23)O1` (stereo unspecified), the activity change, negative = inhibition was -2.38%.
Consider `CCN(CC)c1nc(-c2ccccc2)cc(C(F)(F)F)c1C#N`, for which the activity change, negative = inhibition is -72.6% (active).
As for `Cc1ccc(-c2onc(C)c2C)cc1S(=O)(=O)Nc1ccccn1`, the figure is -4.41%; as for `COc1ccc(CN2C(=O)C(NC(=O)c3cccc(C)c3)(C(F)(F)F)N=C2c2ccccc2)cc1` (stereo unspecified), 2.79%.
On to `CCOc1ccc(NC(=O)N(CC(C)C)CC(C)C)cc1`, for which the activity change, negative = inhibition was -10.6%.
As for `Cc1nn(-c2ccccc2)c(Cl)c1/C=C/C(=O)c1ccc(O)cc1`, the figure is -19.2%; as for `Cc1oc2ccc(O)c(CN3CCCCC3)c2c1C(=O)Nc1cccc(C(F)(F)F)c1`, 11.6%.
With `COc1ccc(Cn2c(=O)c3oc4ccccc4c3n(CC(=O)Nc3ccc(F)cc3F)c2=O)cc1` the figure was -7.86%.
As to `COc1ccc(CNC(=O)c2cc3cccc(OC)c3oc2=O)cc1`, the activity change, negative = inhibition was -1.99%.
Regarding `CCN1CCC(N(Cc2ccc(F)cc2)C(=O)Nc2cc(C)ccc2C)CC1`, the activity change, negative = inhibition is -6.08%.
As for `COc1cccc(CNS(=O)(=O)c2ccc3c(c2)CC(C)N3C(=O)C2CCC2)c1` (stereo unspecified), the figure is -10.7% and -1%; as for `CCOc1ccc(CNC(=O)CCc2c(C)nn(-c3ccc(N4CCCCC4)nn3)c2C)cc1`, -12.9%; as for `COc1ccc(S(=O)(=O)N2CCOCC2)c(C)c1C`, -50.9% (active).
Regarding `COc1ccc(-n2c(SCC(=O)NCc3cccs3)nnc2-c2ccoc2C)cc1`, the activity change, negative = inhibition is -0.757%.
As for `CN1CCN(c2ccc(S(=O)(=O)Nc3ccccc3)cc2[N+](=O)[O-])CC1`, the figure is -46.5% (active); as for `COc1ccc(NC(=O)c2ccco2)cc1NC(=O)c1ccc(C#N)cc1F`, -1.13% and -9.12%.
With `CCN(CC)S(=O)(=O)c1ccc(NC(=O)c2cnc(C)cn2)cc1` the figure was 5.26%; with `Cc1cccc(CSc2nnc(C)c(=O)n2N)c1`, -16.8%.
For `COc1ccc(Nc2cc(C(=O)NCCCN(C)c3ccccc3)c3ccccc3n2)c(OC)c1`, the activity change, negative = inhibition is -3.52%.
For `CCc1ccc(NC(=O)CC2C(=O)NCCN2C(=S)Nc2ccccc2)cc1` (stereo unspecified), the activity change, negative = inhibition was -31.7% (active).
As to `COc1ccc(N2CCN(S(=O)(=O)c3ccc(-c4coc(C)n4)cc3)CC2)cc1`, the activity change, negative = inhibition is 3.09%.
As for `CN1CCN(c2ccc(NC(=O)COc3ccc(Cl)cc3Cl)cc2)CC1`, the activity change, negative = inhibition was -32% (active).
As for `Cc1ccc(S(=O)(=O)CCC(=O)Nc2nnc(CC(C)C)s2)cc1`, the figure is 6.37%.
As for `Cc1cc(NS(=O)(=O)c2ccccc2)no1`, the activity change, negative = inhibition is -52.3% (active).
As for `CC1=C(c2ccc(Cl)cc2)S(=O)(=O)N=C1N1CCN(c2cc(C)ccc2C)CC1`, the activity change, negative = inhibition was 3.21%.
On to `CCC(=O)N1CCc2cc(S(=O)(=O)NC(Cc3ccccc3)C(=O)NCc3ccc(C)cc3)ccc21` (stereo unspecified), for which the activity change, negative = inhibition is 20.6%.
With `CCOC(=O)c1scc(-c2ccc(C)cc2)c1S(=O)(=O)Nc1cc(C)ccc1C` the figure was -6.21%; with `COc1ccc(NS(=O)(=O)c2ccc(NC(=O)c3ccc(N(C)S(C)(=O)=O)cc3)cc2)cc1`, 3.18%.
On to `COc1ccccc1C(=O)NCCC(=O)NC(C)CCc1ccccc1` (stereo unspecified), for which the activity change, negative = inhibition was -3.06%.
`O=C(CCCCn1c(=O)c2ccccc2n(CC(=O)Nc2cccc(C(F)(F)F)c2)c1=O)NCc1ccc2c(c1)OCO2`: the activity change, negative = inhibition is 3.4%.
As for `COc1ccc(-c2c(C)c3ccc(O)c(CN4CCN(C)CC4)c3oc2=O)cc1OC`, the figure is -44.5% (active); as for `O=C(COc1ccccc1)NCc1ccc2c(c1)CCN2C(=O)c1ccc(F)cc1`, -7.02%.
With `COc1ccc2c(c1)Cc1sc(NC(=O)c3ccccc3Br)nc1-2` the figure was 6.21%.
As for `COc1ccccc1C(=O)Nc1ccnn1C1CCN(Cc2cnn(C)c2)CC1`, the figure is 1.08%.
As for `Cc1cccc(CCNC(=O)c2ccc3c(c2)nc2n3CCC(C)C2)c1` (stereo unspecified), the activity change, negative = inhibition is 2.06%.
For `Cc1nn(CC(=O)O)c(=O)c2cc3cc(F)ccc3n12`, the activity change, negative = inhibition was 16.8%.
With `COc1ccc2c(c1)CCc1c(C(=O)Nc3cc(C)ccc3O)noc1-2`, the activity change, negative = inhibition was -13.5%.
Turning to `CCNC(=O)CC1C(=O)N(c2ccc(F)cc2)C(=O)N1Cc1ccc(C)cc1` (stereo unspecified), the activity change, negative = inhibition is -4.84%.
Take `CCOc1ccc(N2CC(C)Cn3c2nc2c3c(=O)n(Cc3c(F)cccc3Cl)c(=O)n2C)cc1` (stereo unspecified): the activity change, negative = inhibition was -2.48%.
With `CCOC(=O)c1c(NC(=O)CSc2cn(CCNC(=O)c3cccc(C(F)(F)F)c3)c3ccccc23)sc2c1CCC2` the figure was -11.4%.
